From PubChem BioAssay (Tox21) come the findings set out here.

Molecules are shown by their SMILES. Where “and” joins values, the source holds several entries; their conditions need not be identical. Identical values can stand only once. Inconclusive results are not listed. Entries that show only a call come without a potency. Some structures have more than one record in an assay (separate samples or runs), and their calls can disagree. Calls of active or inactive are those of the source. The call rests on the fitted dose curve; in most records, active means well fitted cell-killing curve with a large enough effect in the repeat runs; inconclusive means weak or mixed curves, or effect the other way; inactive means no such curve, though single readings can be large or run the other way.

The first assay is described as follows: qHTS assay to identify small molecule antagonists of the glucocorticoid receptor (GR) signaling pathway - cell viability counter screen (AID 720693). Further: nearly all actives have a fitted effect of over 55% in size. To be noted: GR-bla HeLa viability, CellTiter-Glo luminescence, 18 h, with 5 nM dexamethasone present; series mostly up to 58.5 µM; viability change, negative = cytotoxic: at the top concentration.
As for `c1ccc2c(c1)ccc1ccccc12`, the compound was called inactive. Same read-out and setting: then `CCCC(C)=O`, with “inactive”. Regarding `Cc1ccc(S(N)(=O)=O)cc1`, the call was inactive. On to `CCCCCCCCCCCCOCCO`, for which the “viability change, negative = cytotoxic” value was 14.6% (inactive).

As to `CCCCC(CC)COC(=O)CCCCC(=O)OCC(CC)CCCC` (centres undefined), the compound was called inactive. As to `c1c[nH]cn1`, the compound was classed as inactive. Regarding `CCN(CC)c1ccc(C(=O)c2ccccc2C(=O)O)c(O)c1`, the outcome was inactive.

On to `CSCCC=O`, for which the result was inactive. The same measure, in the same setting: then `NNc1nncc2ccccc12`, with “inactive”.

Consider `CC1=CCC2CC1C2(C)C` (centres undefined), for which the outcome was inactive. Turning to `O=C(O)CCCCCCCCCCC(=O)O`, the call was inactive. On the same count and under the same terms, then `O=C(OCCOCCOC(=O)c1ccccc1)c1ccccc1`, with “inactive”; and `Fc1ccc(Br)cc1`, with “inactive”. With `Cc1cnc(C(=O)NCCc2ccc(S(=O)(=O)NC(=O)NC3CCCCC3)cc2)cn1`, the compound was classed as inactive.

Another assay can be described thus: qHTS assay for identifying genotoxic compounds that show differential cytotoxicity against isogenic chicken DT40 cell lines with known DNA damage response pathways - wild type cell line (AID 743012). Further: nearly all actives have a fitted effect of over 60% in size. Further: potency means the concentration at half of the fitted maximal effect. To be noted: DT40 wild type chicken cells viability, CellTiter-Glo, 40 h; series mostly up to 68.4 µM; activity change, negative = cytotoxicity: at the top concentration. A digest of the protocol:
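Endpoint: CellTiter-Glo luminescence, 30 min RT. Cells: wild type DT40, 300/well. Exposure: compounds in DMSO, 40 h, 37 C/5% CO2, after ~0.5 h pre-incubation.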
On the technique in general: Quantitative high-throughput screening tests each substance at several concentrations.
Turning to `CC(=O)c1ccccc1`, the Potency result is “inactive”. Same read-out and setting: then `COS(C)(=O)=O`, with “inactive”; and `OC[C@H]1O[C@@](CO)(O[C@H]2O[C@H](CO)[C@@H](O)[C@H](O)[C@H]2O)[C@@H](O)[C@@H]1O`, with “inactive”; and `O=C(O)CC(C(=O)O)C(CC(=O)O)C(=O)O` (centres undefined), with “inactive”.

With `COCCCOc1ccnc(CS(=O)c2nc3ccccc3[nH]2)c1C` (centres undefined), the Potency was 23.7 µM (active) and 15.3 µM (active). Still for that read-out and setting: then `CC(C)c1ccc(S(=O)(=O)O)cc1`, with “inactive”; and `CCCSc1ccc2nc(NC(=O)OC)[nH]c2c1`, with 227 nM (active) and 1.09 µM (active); and `CCN(CC)CCCC(C)Nc1ccnc2cc(Cl)ccc12` (centres undefined), with 21.1 µM (active). `C=CCOC(=O)c1ccccc1C(=O)OCC=C`: the “activity change, negative = cytotoxicity” value was 24.1% (inactive). Turning to `O=P(OC(CCl)CCl)(OC(CCl)CCl)OC(CCl)CCl`, the Potency was 43.3 µM (active). Still for that read-out and setting: with `CC1CCC2CC1C2(C)C` (centres undefined) the entry was “inactive”; with `O=C(Oc1ccccc1)c1ccccc1`, “inactive”; with `COc1ccc(Nc2ccccc2)c(C)c1`, “inactive”. Turning to `O=C1CCC(N2C(=O)c3ccccc3C2=O)C(=O)N1` (centres undefined), the Potency result is “inactive”.

Regarding `CCCCCC/C(C=O)=C\c1ccccc1`, the “activity change, negative = cytotoxicity” value was -20.1% (inactive). Turning to `O=C(O)c1ccc(C(=O)O)cc1`, the Potency entry is “inactive”. Regarding `O=c1[nH]c(=O)n([C@H]2C[C@H](O)[C@@H](CO)O2)cc1Br`, the “activity change, negative = cytotoxicity” value is -0.554% [at 95 µM] (inactive). In the case of `CCc1ccc(CCOc2ccc(CC3SC(=O)NC3=O)cc2)nc1` (centres undefined), the Potency result is “inactive and 68.6 µM (active)”.

For the compound `Cc1occc(=O)c1O`, the “activity change, negative = cytotoxicity” value is 0.195% [at 95 µM] (inactive). As for `Cc1ccc2oc(=O)ccc2c1`, the Potency result is “inactive”.

Take `CN(C)CCCN`: the Potency entry was “inactive”. Same read-out and setting: with `C#C[C@]1(O)CC[C@H]2[C@@H]3CCC4=CC(=O)CC[C@@H]4[C@H]3CC[C@@]21C` the entry was “inactive and 30.6 µM (active)”. Same read-out and setting: then `CCCC(C)=O`, with “inactive”; and `Cc1ccc(S(N)(=O)=O)cc1`, with “inactive”.

For `c1c[nH]cn1`, the Potency result is “inactive”. Same read-out and setting: with `CSCCC=O` the entry was “inactive”; with `CC1=CCC2CC1C2(C)C` (centres undefined), “inactive”. The same measure, in the same setting: then `O=C(O)CCCCCCCCCCC(=O)O`, with “inactive”. For `O=C(OCCOCCOC(=O)c1ccccc1)c1ccccc1`, the “activity change, negative = cytotoxicity” value was 15.5% (inactive).

Consider `Fc1ccc(Br)cc1`, for which the “activity change, negative = cytotoxicity” value was 6.73% (inactive).
